Experiment [1] relates to PRMT1 (protein arginine N-methyltransferase 1). Kind of experiment: PRMT1 binders on small-molecule microarrays, primary screen, biochemical, small-molecule microarray, 635 nm fluorescence (AID 1088).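 Further: binding of Prmt1 protein to compounds spotted on small-molecule microarray slides.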 Conditions: small-molecule microarray binding, higher = more signal.
A short description of experiment [2]: yeast growth modulation, basal conditions, primary screen, YJM789 clinical isolate, OD600, 24 h (AID 1089).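 Further: growth of clinical yeast isolate S. cerevisiae YJM 789 seeded 1000 cells per well; test concentration not given here.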 The following applies: S. cerevisiae YJM789 growth, higher = more signal, called active from +8 up or from −8 down.
The nature of experiment [3]: fission yeast growth modulation, primary screen, strain 972, OD600, 24 h, no modulator (AID 1090).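 Further: basal condition with compound alone and no growth modifier present; test concentration not given here.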 Conditions: S. pombe 972 growth, higher = more signal, called active from +8 up or from −8 down.
The nature of experiment [4]: S. cerevisiae growth modulation with rapamycin, primary screen, strain BY4716, OD600, 96 h (AID 1091). Further: test concentration not given here. The following applies: higher = more signal, called active from +8 up or from −8 down.
For experiment [5], the target named is Torsin-1A-interacting protein 2 (Homo sapiens) (UniProt Q8NFQ8). The experiment is described as follows: LULL1 binders on small-molecule microarray, primary screen, cell lysate, human LULL1 lysate, 635/667 nm fluorescence (AID 1092).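 Further: probe is lysate of COS7 cells overexpressing human LULL1; score merges per-feature 667 nm fluorescence with signal-to-noise.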 The following applies: hLULL1 lysate binding, 635 nm fluorescence, higher = more signal.
Torsin-1A-interacting protein 2 (Homo sapiens), sequence (Q8NFQ8 whole entry, looked up): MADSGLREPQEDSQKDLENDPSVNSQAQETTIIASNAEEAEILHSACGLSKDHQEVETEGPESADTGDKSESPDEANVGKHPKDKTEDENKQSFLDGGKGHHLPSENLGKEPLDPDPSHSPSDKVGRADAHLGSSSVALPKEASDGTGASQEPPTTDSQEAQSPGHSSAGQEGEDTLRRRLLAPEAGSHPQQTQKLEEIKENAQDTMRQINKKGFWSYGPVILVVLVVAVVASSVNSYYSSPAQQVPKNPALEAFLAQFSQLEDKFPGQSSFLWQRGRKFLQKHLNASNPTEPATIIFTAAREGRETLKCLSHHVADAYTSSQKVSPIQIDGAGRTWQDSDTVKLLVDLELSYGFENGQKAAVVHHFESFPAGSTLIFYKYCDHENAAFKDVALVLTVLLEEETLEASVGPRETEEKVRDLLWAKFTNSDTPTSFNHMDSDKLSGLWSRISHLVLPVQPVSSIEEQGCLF
A short description of experiment [6]: E. coli growth modulation, two-sided OD650, primary screen, E. coli filamentation project, strain DRC41, 24 h (AID 1093).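 Further: MC1000 strain lacking acrAB efflux and sulA so SOS filamentation is blocked; test concentration not given here.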 The following applies: OD650, 24 h, higher = more signal, called active from +8 up or from −8 down.
Experiment [7] can be described thus: small-molecule microarray binders of probe aLefty2, primary screen, biochemical, biotinylated probe, 635/667 nm fluorescence (AID 1094).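 Further: score merges spot fluorescence near 667 nm with spot signal-to-noise ratio.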 The following applies: higher = more signal.
The subject of experiment [8] is Noggin (protein binding on small-molecule microarray). Kind of experiment: Noggin binders on small-molecule microarray, primary screen, biochemical, 635/667 nm fluorescence (AID 1095).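 Further: score merges 667 nm feature fluorescence with signal to noise over triplicate slides.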 The following applies: 635 nm fluorescence, higher = more signal.
Experiment [9] concerns the target Neurogenic locus notch homolog protein 3 (Homo sapiens) (UniProt Q9UM47). Kind of experiment: NOTCH3 binders on small-molecule microarray, primary screen, biochemical, 635/667 nm fluorescence (AID 1096). The following applies: NOTCH3 binding, 635 nm fluorescence, higher = more signal.
Experiment [10] in a line: small-molecule microarray binders of probe aEGFR, primary screen, biochemical, biotinylated probe, 635/667 nm fluorescence (AID 1097).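 Further: probe is a biotinylated anti-EGFR antibody binding compounds printed on slides; score combines fluorescence near 667 nm and signal to noise of each spot.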 Conditions: higher = more signal.
Experiment [11] deals with Plasmodium falciparum Sir2 (PF13_0152, Sir2A). The experiment is described as follows: pfSir2 binders on small-molecule microarrays, primary screen, biochemical, small-molecule microarray, 635 nm fluorescence (AID 1098).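 Further: score merges spot fluorescence intensity with its signal-to-noise ratio.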 The following applies: small-molecule microarray binding, fluorescence 635 nm; higher = more signal.
A short description of experiment [12]: small-molecule microarray binders of probe aDKK1, primary screen, biochemical, biotinylated probe, 635/667 nm fluorescence (AID 1099).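 Further: score merges 667nm spot fluorescence with signal to noise across triplicate slides; reference of the scale not given here.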 Conditions: higher = more signal.
Experiment [13] in a line: small-molecule microarray binders of probe aCHRDL2, primary screen, biochemical, biotinylated probe, 635/667 nm fluorescence (AID 1100). Conditions: higher = more signal.
Experiment [14] is described as follows: splicing luciferase reporter signal modulators, primary screen, spliceosome inhibition project, cell-based, HEK293, splice +/- reporter (AID 1101).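 Further: HEK293 cells carrying a splicing-competent luciferase reporter gene; test concentration not given here.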 The following applies: luminescence, 24 h, higher = more signal, called active from +8 up or from −8 down.
In experiment [15] the target is Fibroblast growth factor 10 (Homo sapiens) (UniProt O15520). Kind of experiment: FGF10 binders on small-molecule microarrays, primary screen, biochemical, small-molecule microarray, 635 nm fluorescence (AID 1102). The following applies: FGF10 binding, fluorescence 635 nm, higher = more signal.
Fibroblast growth factor 10 (Homo sapiens), sequence (O15520 whole entry, looked up): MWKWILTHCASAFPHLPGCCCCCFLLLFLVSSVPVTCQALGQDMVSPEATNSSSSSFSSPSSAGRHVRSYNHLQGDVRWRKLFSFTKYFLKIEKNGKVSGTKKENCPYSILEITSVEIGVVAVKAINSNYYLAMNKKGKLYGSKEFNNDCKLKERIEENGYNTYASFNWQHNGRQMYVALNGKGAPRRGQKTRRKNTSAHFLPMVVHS
Experiment [16] has as its system glycogen synthase kinase-3 (GSK3A per assay name; protocol says GSK3B). The experiment is described as follows: GSK3 binders on small-molecule microarrays, primary screen, biochemical, small-molecule microarray, 635 nm fluorescence, GSK3A (AID 1103). Further: the record names both GSK3A and GSK3B. The following applies: small-molecule microarray binding, fluorescence 635 nm; higher = more signal.
Experiment [17] deals with Epidermal growth factor receptor (Homo sapiens) (UniProt P00533). Kind of experiment: EGFR binders on small-molecule microarrays, primary screen, biochemical, small-molecule microarray, 635 nm fluorescence (AID 1104).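 Further: score merges 667 nm emission intensity with spot signal to noise over triplicate slides.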 Conditions: EGFR binding, higher = more signal.
Epidermal growth factor receptor (Homo sapiens), sequence (P00533 whole entry, looked up): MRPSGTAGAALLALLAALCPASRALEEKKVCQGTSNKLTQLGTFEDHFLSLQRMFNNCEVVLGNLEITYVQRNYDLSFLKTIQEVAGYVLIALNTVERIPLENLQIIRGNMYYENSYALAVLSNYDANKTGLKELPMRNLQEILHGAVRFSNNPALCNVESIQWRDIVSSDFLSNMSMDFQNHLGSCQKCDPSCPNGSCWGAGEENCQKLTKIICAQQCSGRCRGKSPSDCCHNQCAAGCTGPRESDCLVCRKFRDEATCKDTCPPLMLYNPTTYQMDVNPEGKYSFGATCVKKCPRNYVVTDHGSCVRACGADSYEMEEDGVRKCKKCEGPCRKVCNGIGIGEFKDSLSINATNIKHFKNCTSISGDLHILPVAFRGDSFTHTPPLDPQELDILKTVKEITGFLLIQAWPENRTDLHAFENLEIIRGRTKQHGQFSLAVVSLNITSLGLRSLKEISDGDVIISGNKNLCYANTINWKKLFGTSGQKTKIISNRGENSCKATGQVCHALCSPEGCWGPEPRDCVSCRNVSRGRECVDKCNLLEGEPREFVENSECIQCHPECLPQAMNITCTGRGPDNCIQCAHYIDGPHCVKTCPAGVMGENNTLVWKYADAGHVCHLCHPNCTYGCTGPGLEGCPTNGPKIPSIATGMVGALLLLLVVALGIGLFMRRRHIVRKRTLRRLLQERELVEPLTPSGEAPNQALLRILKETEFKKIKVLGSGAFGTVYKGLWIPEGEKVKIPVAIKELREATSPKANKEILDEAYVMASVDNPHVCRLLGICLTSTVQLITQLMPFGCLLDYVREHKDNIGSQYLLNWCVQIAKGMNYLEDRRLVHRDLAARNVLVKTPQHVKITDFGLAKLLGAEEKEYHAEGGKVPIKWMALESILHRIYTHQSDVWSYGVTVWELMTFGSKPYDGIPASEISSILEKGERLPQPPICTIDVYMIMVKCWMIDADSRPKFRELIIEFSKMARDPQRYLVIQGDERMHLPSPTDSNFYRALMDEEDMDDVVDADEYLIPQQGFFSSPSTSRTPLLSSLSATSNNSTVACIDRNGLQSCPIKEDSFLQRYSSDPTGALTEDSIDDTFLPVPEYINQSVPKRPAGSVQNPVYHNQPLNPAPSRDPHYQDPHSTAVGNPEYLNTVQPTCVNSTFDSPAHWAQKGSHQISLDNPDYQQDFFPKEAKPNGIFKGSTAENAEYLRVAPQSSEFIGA
Experiment [18] has as its target Follistatin-related protein 3 (Homo sapiens) (UniProt O95633). Kind of experiment: FSTL3 binders on small-molecule microarrays, primary screen, biochemical, small-molecule microarray, 635 nm fluorescence (AID 1105).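 Further: score merges emission near 667 nm and signal to noise per printed spot across three slides.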 Conditions: FSTL3 binding, higher = more signal.
Experiment [19] deals with Dickkopf-related protein 1 (Homo sapiens) (UniProt O94907). The experiment is described as follows: DKK1 binders on small-molecule microarrays, primary screen, biochemical, small-molecule microarray, 635 nm fluorescence scan (AID 1106).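 Further: score merges emission near 667 nm with signal to noise over three replicate slides.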 The following applies: DKK1 binding, higher = more signal.
Dickkopf-related protein 1 (Homo sapiens), sequence (O94907 whole entry, looked up): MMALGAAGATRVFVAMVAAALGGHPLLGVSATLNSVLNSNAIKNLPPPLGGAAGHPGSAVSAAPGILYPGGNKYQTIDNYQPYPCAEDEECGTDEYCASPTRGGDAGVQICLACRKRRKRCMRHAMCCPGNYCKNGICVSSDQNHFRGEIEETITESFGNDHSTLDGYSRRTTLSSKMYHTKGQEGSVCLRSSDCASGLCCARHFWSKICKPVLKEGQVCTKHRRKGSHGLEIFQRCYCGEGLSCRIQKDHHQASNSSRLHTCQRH
The subject of experiment [20] is Inhibin beta A chain (activin A). Kind of experiment: INHBA (activin A) binders on microarrays, primary screen, biochemical, small-molecule microarray, 635 nm fluorescence scan (AID 1107).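 Further: mouse activin A protein probed at 4.33 µg/mL on printed slides; score merges bound-protein fluorescence near 667 nm with spot signal-to-noise.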 The following applies: small-molecule microarray binding, higher = more signal.

Active and inactive are the calls of the source.

Follistatin-related protein 3 (Homo sapiens), sequence (O95633 whole entry, looked up): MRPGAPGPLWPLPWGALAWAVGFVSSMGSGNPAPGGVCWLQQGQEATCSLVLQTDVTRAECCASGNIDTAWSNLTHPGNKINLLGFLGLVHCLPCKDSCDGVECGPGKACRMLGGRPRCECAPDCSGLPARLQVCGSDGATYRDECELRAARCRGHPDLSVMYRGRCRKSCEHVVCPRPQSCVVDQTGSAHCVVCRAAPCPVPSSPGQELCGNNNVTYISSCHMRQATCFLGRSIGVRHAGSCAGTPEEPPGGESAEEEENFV
Neurogenic locus notch homolog protein 3 (Homo sapiens), sequence (Q9UM47 whole entry, looked up): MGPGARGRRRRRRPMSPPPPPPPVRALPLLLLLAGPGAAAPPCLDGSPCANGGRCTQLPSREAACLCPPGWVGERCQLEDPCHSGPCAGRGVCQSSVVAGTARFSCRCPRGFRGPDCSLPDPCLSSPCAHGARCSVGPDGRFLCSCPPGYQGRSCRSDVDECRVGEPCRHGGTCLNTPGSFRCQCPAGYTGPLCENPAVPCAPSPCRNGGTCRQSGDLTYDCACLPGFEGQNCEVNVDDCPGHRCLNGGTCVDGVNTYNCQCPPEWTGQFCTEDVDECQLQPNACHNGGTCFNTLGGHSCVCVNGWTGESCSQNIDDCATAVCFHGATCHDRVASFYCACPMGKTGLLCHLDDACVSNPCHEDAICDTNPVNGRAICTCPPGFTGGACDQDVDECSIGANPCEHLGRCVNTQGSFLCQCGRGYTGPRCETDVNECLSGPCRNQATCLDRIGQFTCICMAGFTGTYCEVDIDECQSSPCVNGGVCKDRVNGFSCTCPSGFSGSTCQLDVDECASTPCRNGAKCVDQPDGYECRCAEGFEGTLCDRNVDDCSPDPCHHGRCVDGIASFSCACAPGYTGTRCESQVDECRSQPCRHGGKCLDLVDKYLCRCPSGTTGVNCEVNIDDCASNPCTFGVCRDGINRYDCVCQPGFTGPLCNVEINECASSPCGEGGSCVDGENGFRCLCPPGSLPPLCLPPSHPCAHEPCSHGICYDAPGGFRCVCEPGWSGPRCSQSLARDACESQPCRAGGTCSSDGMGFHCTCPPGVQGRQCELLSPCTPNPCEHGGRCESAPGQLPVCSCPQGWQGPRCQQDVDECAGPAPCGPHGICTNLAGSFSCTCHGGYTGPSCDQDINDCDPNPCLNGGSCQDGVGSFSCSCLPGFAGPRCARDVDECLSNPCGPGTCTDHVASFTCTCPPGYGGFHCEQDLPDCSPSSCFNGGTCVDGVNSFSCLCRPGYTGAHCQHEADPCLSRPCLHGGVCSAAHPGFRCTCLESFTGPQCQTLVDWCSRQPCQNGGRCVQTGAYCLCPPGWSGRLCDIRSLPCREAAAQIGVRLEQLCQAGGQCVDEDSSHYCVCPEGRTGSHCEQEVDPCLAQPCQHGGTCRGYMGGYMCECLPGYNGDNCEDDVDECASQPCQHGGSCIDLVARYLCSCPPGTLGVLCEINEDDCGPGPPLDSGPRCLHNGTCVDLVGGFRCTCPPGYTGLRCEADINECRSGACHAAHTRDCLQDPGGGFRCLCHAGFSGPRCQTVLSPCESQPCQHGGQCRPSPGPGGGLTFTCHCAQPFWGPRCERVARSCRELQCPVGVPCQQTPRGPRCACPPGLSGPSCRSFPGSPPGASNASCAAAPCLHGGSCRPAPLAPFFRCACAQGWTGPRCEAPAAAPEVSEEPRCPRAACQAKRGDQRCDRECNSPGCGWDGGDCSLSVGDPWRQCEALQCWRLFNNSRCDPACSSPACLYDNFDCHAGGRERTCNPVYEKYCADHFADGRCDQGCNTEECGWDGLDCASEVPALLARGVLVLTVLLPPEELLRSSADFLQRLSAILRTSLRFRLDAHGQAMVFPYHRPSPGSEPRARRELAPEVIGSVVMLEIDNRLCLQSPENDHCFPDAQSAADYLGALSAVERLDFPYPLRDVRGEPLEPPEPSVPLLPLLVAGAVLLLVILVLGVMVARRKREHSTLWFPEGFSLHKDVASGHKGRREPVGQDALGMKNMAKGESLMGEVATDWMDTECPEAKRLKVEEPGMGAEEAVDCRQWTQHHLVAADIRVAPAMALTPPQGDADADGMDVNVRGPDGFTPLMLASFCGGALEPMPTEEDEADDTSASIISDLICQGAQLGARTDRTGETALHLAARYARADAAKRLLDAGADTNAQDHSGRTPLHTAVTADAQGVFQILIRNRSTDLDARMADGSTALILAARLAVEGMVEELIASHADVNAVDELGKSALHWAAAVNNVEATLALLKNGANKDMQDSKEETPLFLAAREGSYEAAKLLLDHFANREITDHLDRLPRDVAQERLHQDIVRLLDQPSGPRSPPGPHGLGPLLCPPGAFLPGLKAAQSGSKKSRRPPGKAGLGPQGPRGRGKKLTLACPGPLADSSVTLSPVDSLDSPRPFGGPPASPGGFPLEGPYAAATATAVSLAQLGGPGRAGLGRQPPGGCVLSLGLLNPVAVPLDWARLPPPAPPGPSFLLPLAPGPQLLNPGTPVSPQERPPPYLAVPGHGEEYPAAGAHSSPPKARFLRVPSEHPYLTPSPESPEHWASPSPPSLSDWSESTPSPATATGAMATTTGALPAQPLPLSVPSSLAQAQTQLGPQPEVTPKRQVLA

Take `CC(C)=C1C(=O)C(c2ccccc2)=C2CN3C(=O)N(CCc4ccccc4)C(=O)[C@]3(Cc3ccc(F)cc3)[C@H]21`: the composite z-score is 1.11 in [1]; 2.04 in experiment [5]; 0.253 in experiment [7]; -1.25 in experiment [8]; -1.3 in [9]; 0.119 in [10]. For the same molecule, the composite z-score was -0.0467 in experiment [11]; 0.993 in experiment [12]; 1.21 in experiment [13]; -0.625 in experiment [15]; -0.643 in [16]; -2.06 in experiment [17]. For the same molecule, the results for the composite z-score in experiment [18], in [19] and in experiment [20] were -0.655, -1.92 and 0.51, respectively. In addition, the z-score in [2] is -0.129 (inactive); in experiment [3] it was -0.0353 (inactive); in [4] it was 0.135 (inactive); in [6], -1.7 (inactive); in [14] it was 0.762 (inactive).
Regarding `O=C(NN=C1C[C@@H](O)[C@@H](O)[C@@H]2[C@@H]3C(=O)N(c4ccc(F)cc4F)C(=O)[C@@H]3CC[C@@H]12)OCc1ccccc1`, the composite z-score is -0.127 in [1]; 1.03 in [5]; -0.11 in experiment [7]; -0.0944 in experiment [8]; 0.57 in experiment [9]; -0.0616 in experiment [10]. For the same molecule, the composite z-score was 0.328 in experiment [11]; -0.269 in [12]; -0.232 in experiment [13]; -0.0739 in experiment [15]; -0.0799 in experiment [16]; 0.452 in experiment [17]. Further, the composite z-score was 0.297 in [18], 0.092 in experiment [19] and -0.103 in experiment [20]. The z-score is 0.615 (inactive) in [2]; 0.664 (inactive) in experiment [3]; -0.442 (inactive) in experiment [4]; 0.203 (inactive) in experiment [6]; 0.464 (inactive) in experiment [14].
In the case of `COCC1=C2[C@@H](CCc3ccccc3)OB(O)C[C@@H]2n2c(=O)n(-c3ccccc3)c(=O)n2C1`, the composite z-score in experiment [1] is -0.162; in experiment [5] it was 0.332; in [7], -0.166; in experiment [8], 0.264; in [9], -0.26; in experiment [10] it was -0.145. The composite z-score in experiment [11] is 0.48; in [12] it was -0.32; in [13], -0.448; in experiment [15] it was 0.511; in experiment [16], -0.114; in experiment [17], 0.492. Also, the composite z-score in experiment [18] was 0.444; in experiment [19], 0.374; in experiment [20] it was 0.632. Moreover, the z-score in experiment [2] was 0.114 (inactive); in [3], -0.591 (inactive); in [4], -0.644 (inactive); in experiment [6] it was 0.203 (inactive); in [14], 0.184 (inactive).
For the molecule `CC1CC/C=C\[C@H]2OC34C=CCN(Cn5nnc6ccccc65)C(=O)[C@H]3N(CCO)C(=O)[C@@H]4C2C(=O)O1` (stereo not given in full), the composite z-score in experiment [1] was 0.754; in experiment [5], 3.32; in experiment [7], -0.0819; in experiment [8] it was -1.08; in experiment [9] it was -0.695; in experiment [10] it was -0.424. The composite z-score in experiment [11] is 2; in [12], -0.559; in experiment [13], 0.514; in [15], -1.16; in experiment [16] it was 0.476; in experiment [17], -1.01. Moreover, the composite z-score was 0.0695 in [18], -0.52 in [19] and 1.19 in experiment [20]. For the same molecule, the z-score in experiment [2] was -1.71 (inactive); in [3] it was -1.64 (inactive); in experiment [4] it was -1.99 (inactive); in experiment [6] it was 2.92 (inactive); in [14], -1.58 (inactive).
For the molecule `CCCCc1nc2c(c3c1C[C@H](C)OC3)CN(CCC(C)C)CC2`, the composite z-score in [1] was 1.49; in experiment [5] it was 2; in [7], -0.114; in [8] it was 0.582; in experiment [9] it was 1.11; in [10] it was -0.0627. Further, the composite z-score in experiment [11] is 0.956; in experiment [12], -0.0466; in experiment [13], -0.47; in experiment [15], 0.627; in experiment [16] it was 1.25; in [17], 0.488. Besides, the results for the composite z-score in experiment [18], in [19] and in experiment [20] were 1.26, 0.562 and 0.0968, respectively. Further, the z-score in [2] was -0.147 (inactive); in experiment [3], -1.52 (inactive); in [4], -1.07 (inactive); in experiment [6], 0.567 (inactive); in [14] it was -0.0873 (inactive).

Values taken from PubChem BioAssay.
